Potency and outcome data for 8 compounds are collected here from PubChem BioAssay (Tox21).

The structures appear in SMILES notation. “And” between values parts separate entries of the source, which are not always exact repeats. Equal entries are not always repeated. Some structures have more than one record in an assay (separate samples or runs), and their calls can disagree. The source made the active and inactive calls. Unless noted, calls follow the shape of the dose curve; as a rule, active = well fitted curve in the direction sought with a large enough effect in the repeat runs; inconclusive = weak or mixed curves; inactive = no such curve, though single readings can be large; an effect the other way counts as inactive or inconclusive.

Assay [1] in a line: qHTS assay for identifying genotoxic compounds that show differential cytotoxicity against isogenic chicken DT40 cell lines with known DNA damage response pathways - wild type cell line (AID 743012). Also: nearly all actives have a fitted effect of over 60% in size. Also: potency is read from the fitted curve at half-maximal effect. Summed up:
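Viability of DNA repair-proficient chicken DT40 cells was assessed by CellTiter-Glo luminescence following 40 h compound exposure at 37 C/5% CO2.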
A general note: Quantitative high-throughput screening tests each substance at several concentrations.

Assay [2] in a line: qHTS assay for identifying genotoxic compounds that show differential cytotoxicity against isogenic chicken DT40 cell lines with known DNA damage response pathways - Rad54/Ku70 mutant cell line (AID 743015). Also: nearly all actives have a fitted effect of over 60% in size.
Assay [3] is described as follows: qHTS assay to identify small molecule antagonists of the androgen receptor (AR) signaling pathway - cell viability counter screen (AID 743033; also: nearly all actives have a fitted effect of over 45% in size; also: potency is read from the fitted curve at half-maximal effect).
A short description of assay [4]: qHTS assay to identify small molecule antagonists of the androgen receptor (AR) signaling pathway using the MDA cell line - cell viability counter screen (AID 743041; also: nearly all actives have a fitted effect of over 45% in size). Summed up:
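Cytotoxicity counter screen: MDA-kb2 AR-luc cells, compound + R1881, 16 h, 37C, 0% CO2; CellTiter-Fluor added at 15.5 h, fluorescence read after 30 min.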

Assay [5] can be described thus: qHTS assay to identify small molecule antagonists of the thyroid receptor (TR) signaling pathway - cell viability counter screen (AID 743064). Also: nearly all actives have a fitted effect of over 50% in size. The procedure, abridged:
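Compounds were tested on GH3.TRE-Luc cells in the presence of T3 at 1 nM final. Following 23.5 h at 37 °C, cell viability was quantified by CellTiter-Fluor.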

Assay [6] relates to thyroid hormone receptor (rat, GH3 cells). The assay can be described thus: qHTS assay to identify small molecule agonists of the thyroid receptor (TR) signaling pathway (AID 743066; calls by dose curve).
Assay [7] is described as follows: qHTS assay to identify small molecule antagonists of the estrogen receptor alpha (ER-alpha) signaling pathway - cell viability counter screen (AID 743074; calls by dose curve;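 also: HEK293 cells carrying ER-alpha-UAS-bla reporter stimulated with 17beta-estradiol; nearly all actives have a fitted effect of over 45% in size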).
The target in assay [8] is Estrogen receptor (Homo sapiens) (UniProt P03372). The assay can be described thus: qHTS assay to identify small molecule agonists of the estrogen receptor alpha (ER-alpha) signaling pathway (AID 743075; calls by dose curve;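 also: HEK293 GripTite cells with ER-alpha and UAS-driven beta-lactamase reporter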; also: potency is read from the fitted curve at half-maximal effect).
Sequence of Estrogen receptor (Homo sapiens) (P03372 whole entry, looked up): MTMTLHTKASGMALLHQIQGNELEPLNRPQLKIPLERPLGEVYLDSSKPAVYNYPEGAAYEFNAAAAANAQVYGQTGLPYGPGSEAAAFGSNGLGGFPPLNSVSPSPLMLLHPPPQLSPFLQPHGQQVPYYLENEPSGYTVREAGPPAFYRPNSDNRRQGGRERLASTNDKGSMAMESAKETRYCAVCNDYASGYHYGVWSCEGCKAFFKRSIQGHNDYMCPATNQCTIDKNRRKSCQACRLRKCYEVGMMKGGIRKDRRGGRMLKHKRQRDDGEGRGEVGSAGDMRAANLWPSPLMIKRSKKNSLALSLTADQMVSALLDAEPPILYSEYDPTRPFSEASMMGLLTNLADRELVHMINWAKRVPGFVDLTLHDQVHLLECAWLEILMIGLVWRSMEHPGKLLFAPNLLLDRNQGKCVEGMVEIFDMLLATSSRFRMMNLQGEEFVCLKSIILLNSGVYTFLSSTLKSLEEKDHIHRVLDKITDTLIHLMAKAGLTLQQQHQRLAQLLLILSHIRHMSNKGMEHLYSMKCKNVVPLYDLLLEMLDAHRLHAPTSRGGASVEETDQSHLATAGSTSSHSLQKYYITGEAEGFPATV
Assay [9] has the same target. Nature of the assay: qHTS assay to identify small molecule agonists of the estrogen receptor alpha (ER-alpha) signaling pathway using the BG1 cell line (AID 743079). Also: nearly all actives have a fitted effect of over 20% in size. Also: potency is read from the fitted curve at half-maximal effect. The settings on record: BG1Luc4E2 cells, ERE-luciferase agonist, 22 h; activation: at 70.3 µM (top of the series).
Assay [10] in a line: qHTS assay to identify small molecule antagonists of the estrogen receptor alpha (ER-alpha) signaling pathway using the BG1 cell line (AID 743080; calls by dose curve;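 also: BG1 cells stimulated with 17beta-estradiol alongside compound; nearly all actives have a fitted effect of over 25% in size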; also: potency is read from the fitted curve at half-maximal effect). The procedure, abridged: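 Luciferase inhibition measured with ONE-Glo after 30 min at RT in BG1Luc4E2 cells given test compounds and 17beta-estradiol for 21.5 h at 37 C; CellTiter-Fluor viability read in the same wells beforehand.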

Assay [11] in a line: qHTS assay to identify small molecule antagonists of the estrogen receptor alpha (ER-alpha) signaling pathway using the BG1 cell line - cell viability counter screen (AID 743081).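 Also: compound given together with 17beta-estradiol as the ER stimulus; nearly all actives have a fitted effect of over 45% in size.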
In assay [12] the target is Aromatase (Homo sapiens) (UniProt P11511). The assay can be described thus: qHTS assay to identify aromatase inhibitors (AID 743083). Also: nearly all actives have a fitted effect of over 55% in size. Also: potency is read from the fitted curve at half-maximal effect.
Sequence of Aromatase (Homo sapiens) (P11511 whole entry, looked up): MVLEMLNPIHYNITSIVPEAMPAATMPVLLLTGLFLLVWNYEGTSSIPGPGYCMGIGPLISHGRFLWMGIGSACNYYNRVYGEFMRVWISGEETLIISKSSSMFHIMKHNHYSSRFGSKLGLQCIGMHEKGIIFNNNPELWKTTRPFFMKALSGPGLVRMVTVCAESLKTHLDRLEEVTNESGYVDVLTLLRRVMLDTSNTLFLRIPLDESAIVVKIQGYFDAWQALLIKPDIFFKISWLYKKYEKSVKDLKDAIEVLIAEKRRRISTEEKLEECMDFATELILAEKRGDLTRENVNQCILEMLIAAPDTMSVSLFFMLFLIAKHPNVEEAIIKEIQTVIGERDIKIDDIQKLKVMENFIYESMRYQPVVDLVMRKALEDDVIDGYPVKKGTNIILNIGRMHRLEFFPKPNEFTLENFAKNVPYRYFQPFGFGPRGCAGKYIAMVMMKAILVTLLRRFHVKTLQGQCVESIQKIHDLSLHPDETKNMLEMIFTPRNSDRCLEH
The nature of assay [13]: qHTS assay for identifying genotoxic compounds that show differential cytotoxicity against isogenic chicken DT40 cell lines with known DNA damage response pathways - Rev3 mutant cell line (AID 743014). Also: nearly all actives have a fitted effect of over 55% in size. Also: potency is read from the fitted curve at half-maximal effect.
A short description of assay [14]: qHTS assay to identify small molecule antagonists of the thyroid receptor (TR) signaling pathway (AID 743065). Also: nearly all actives have a fitted effect of over 55% in size. Summed up:
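GH3.TRE-Luc rat pituitary cells (two TREs driving luciferase) were dosed with compound, then stimulated with 1 nM T3 (final) for 23.5 h at 37 C. ONE-Glo luminescence was the read-out, with CellTiter-Fluor fluorescence as the cytotoxicity counter-screen.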

In assay [15] the target is Androgen receptor (Homo sapiens) (UniProt P10275). The assay can be described thus: qHTS assay to identify small molecule antagonists of the androgen receptor (AR) signaling pathway (AID 743035; active = well fitted inhibition curve with a large enough effect in the signal ratio in the repeat runs, not every such curve was filed as active; inconclusive = weak or mixed curves, or effect the other way; inactive = no such curve, though single readings can be large or run the other way; the % refers to the signal ratio; also: potency is read from the fitted curve at half-maximal effect). The procedure, abridged:
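Reporter HEK293 cells were exposed to compounds and R1881 overnight (16 h, 37C); beta-lactamase activity was then quantified by FRET fluorescence.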

For assay [16] the target is unchanged. The assay can be described thus: qHTS assay to identify small molecule agonists of the androgen receptor (AR) signaling pathway using the MDA cell line (AID 743040; also: nearly all actives have a fitted effect of over 20% in size). The procedure, abridged:
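Luciferase read-out, ONE-Glo, 30 min RT. Cells: MDA-kb2 AR-luc, MMTV promoter with AR and GR response elements. Compound exposure 16 h, 37C, 0% CO2, after 5 h pre-incubation. qHTS agonist mode.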

The target in assay [17] is Estrogen receptor (Homo sapiens) (UniProt P03372). Nature of the assay: qHTS assay to identify small molecule antagonists of the estrogen receptor alpha (ER-alpha) signaling pathway (AID 743069; active = well fitted curve in the direction sought with a large enough effect in the signal ratio in the repeat runs, not every such curve was filed as active; inconclusive = weak or mixed curves, or effect the other way; inactive = no such curve, though single readings can be large or run the other way; the % refers to the signal ratio). Summed up: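 Beta-lactamase FRET fluorescence is read after 2 hr at room temperature with LiveBLAzer B/G substrate. Before that, ER-alpha-bla HEK293 cells sit 4 hr after plating, then receive compound plus 17beta-estradiol and incubate 18 hr at 37C.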

Sequence of Androgen receptor (Homo sapiens) (P10275 whole entry, looked up): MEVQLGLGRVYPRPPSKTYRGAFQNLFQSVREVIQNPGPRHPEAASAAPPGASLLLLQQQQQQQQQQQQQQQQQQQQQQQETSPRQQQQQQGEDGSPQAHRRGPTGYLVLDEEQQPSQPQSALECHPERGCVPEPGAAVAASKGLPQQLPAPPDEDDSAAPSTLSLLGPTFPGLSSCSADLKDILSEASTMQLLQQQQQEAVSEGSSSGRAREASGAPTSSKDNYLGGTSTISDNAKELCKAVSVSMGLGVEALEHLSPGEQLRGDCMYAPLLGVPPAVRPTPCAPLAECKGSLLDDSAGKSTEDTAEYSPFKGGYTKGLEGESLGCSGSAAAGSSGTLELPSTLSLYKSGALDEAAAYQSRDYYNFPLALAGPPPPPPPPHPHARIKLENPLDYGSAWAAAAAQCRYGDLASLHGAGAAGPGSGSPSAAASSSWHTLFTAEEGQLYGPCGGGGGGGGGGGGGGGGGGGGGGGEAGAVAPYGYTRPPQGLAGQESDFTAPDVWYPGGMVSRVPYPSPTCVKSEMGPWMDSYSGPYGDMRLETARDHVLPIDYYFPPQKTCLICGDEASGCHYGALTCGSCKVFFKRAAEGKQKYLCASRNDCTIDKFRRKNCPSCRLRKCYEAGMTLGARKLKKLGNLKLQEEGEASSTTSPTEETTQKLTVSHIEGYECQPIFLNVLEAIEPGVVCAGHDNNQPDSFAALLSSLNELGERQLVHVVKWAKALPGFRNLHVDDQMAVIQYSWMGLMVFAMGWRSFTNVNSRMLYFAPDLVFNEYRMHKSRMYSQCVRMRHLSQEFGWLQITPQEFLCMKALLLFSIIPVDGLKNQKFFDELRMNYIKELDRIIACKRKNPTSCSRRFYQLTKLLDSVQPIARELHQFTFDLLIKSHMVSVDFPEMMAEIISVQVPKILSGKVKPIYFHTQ

Turning to `C=Cc1cccc(CCl)c1`, the Potency result in [1], in assay [2], in [3], in assay [4], in [5] and in assay [6] was “inactive” throughout. The Potency result in [7], in assay [8], in [9], in assay [10], in assay [11] and in [12] was “inactive” throughout.

As to `CNC(=O)/C=C(\C)OP(=O)(OC)OC`, the Potency entry in assay [1], in [13], in assay [3], in assay [4], in assay [14] and in assay [6] was “inactive” each time. For the same compound, the Potency result in assay [7], in assay [8], in assay [9], in assay [10], in assay [11] and in assay [12] was “inactive” each time.

In the case of `COC(=O)c1ccccc1S(=O)(=O)NC(=O)Nc1nc(C)nc(OC)n1`, the Potency entry in assay [1], in assay [13], in assay [3], in [4], in assay [14] and in assay [6] was “inactive” in each case. Besides, the Potency result in [7], in [11] and in assay [12] was “inactive” in each case.

For the compound `O=S1OCC2C(CO1)C1(Cl)C(Cl)=C(Cl)C2(Cl)C1(Cl)Cl` (stereo not given), the Potency in assay [1] is 54.5 µM (active) and 24.3 µM (active); in assay [13], 30.7 µM (active) and 34.3 µM (active); in [3] it was 49 µM (active); in assay [15], 38.9 µM (active) and 48.9 µM (active); in assay [8], 43.7 µM [inconclusive] (active) and inactive; in [9] it was 1.94 µM (active). Also, the Potency was 61.2 µM (active) and 61.1 µM (active) in assay [10]; 27.3 µM (active) in assay [12]. The compound was called inactive in assay [16]. Also, the Potency result in assay [4], in [7] and in assay [11] was “inactive” each time.

In the case of `CCCCN(CCCC)C(=S)S`, the Potency result in assay [13], in assay [3], in [4], in assay [5], in assay [14] and in assay [6] was “inactive” each time. For the same compound, the Potency result in assay [7], in [8], in [9], in [10], in assay [11] and in assay [12] was “inactive” in each case.

Consider `O=C(Cl)c1ccccc1F`, for which the Potency result in [1], in assay [3], in assay [4], in assay [14], in assay [6] and in assay [17] was “inactive” in each case. Further, the Potency result in assay [7], in assay [8], in assay [9], in [10], in assay [11] and in assay [12] was “inactive” in each case.

As for `CCCCN(CCCC)C(=S)[S-].CCCCN(CCCC)C(=S)[S-].[Ni+2]`, the Potency entry in [1], in assay [13], in assay [3], in assay [4], in [5] and in assay [14] was “inactive” each time. Besides, the Potency entry in [6], in assay [7], in assay [8], in [10], in assay [11] and in assay [12] was “inactive” each time.

Take `CCCCC(CC)COC(=O)c1ccccc1C(=O)OCC(CC)CCCC` (stereo not given): the Potency result in assay [2], in assay [3], in assay [6], in assay [17], in assay [8] and in assay [9] was “inactive” each time. Besides, the Potency entry in assay [10], in [11] and in [12] was “inactive” in each case.
